Structures are written as SMILES. Screen size: about 68,000 compounds; about 2,700 (4%) showed an effect of 50% or more. Shown is part of a subset that was picked to be rich in strong results.

The test relates to Plasmodium berghei. Description: Screen against P. berghei liver stage (PbLuc), transformed with Luciferase, at 2uM. Format: functional, HepG2. The note with it: tested at 2 uM.
In the case of `COc1ccc(OCCN(C)S(=O)(=O)c2cnn(C)c2)cc1`, the INHIBITION is reported as 83.12%.
In the case of `CC[C@@]1(O)CCN(CCCOc2ccc(C(N)=O)cc2)C[C@H]1O` it was -15.75%; in that of `Cc1ccc2c(c1)CN(CC(=O)NCCc1ccc(F)cc1)CC(C)O2` (stereo unspecified), -16.71%; in that of `CC(C)c1nnc2n1CCN(C(=O)c1ccc3c(c1)COC3)C2`, 57.75%.
In the case of `CCc1nc(N2CCCN(c3ncccn3)CC2)c2cnn(C)c2n1`, the INHIBITION is 29.53%.
As for `COCCn1cnc(-c2cc(C(=O)NC(C)C)c3ccccn23)c1`, the figure is 1.48%; as for `Cc1cc(C)n(C2CCCN(C(=O)c3cc(C(N)=O)cs3)C2)n1` (stereo unspecified), 20.93%.
As for `Cn1nc2c(cc1=O)CN(c1ncnc3ccsc13)CC2`, the INHIBITION is recorded as -37.96%.
Regarding `Cc1cc(-c2cnc(C)nc2CN(C)C(=O)c2ccccn2)on1`, the INHIBITION was -0.54%.
In the case of `CCn1c(SCC(N)=O)nnc1C(C)NC(=O)c1ccc(Cl)cc1` (stereo unspecified) it was 11.4%.
As for `CCOc1ccc(NC(=O)N2CCOC(C(N)=O)C2)cc1C` (stereo unspecified), the figure is 6.22%; as for `C=C/C=c1\c(=C/C)oc2c(NCc3ccccc3)ncnc12`, 24.34%.
In the case of `CCCS(=O)(=O)N1CCC2(CCCN(Cc3cccc(F)c3F)C2=O)C1` (stereo unspecified) it was 50.59%; in that of `Cc1noc(C)c1-c1cccc(CC2CCN(C(=O)c3cc[nH]n3)C2)n1` (stereo unspecified), -8.23%.
As for `CNC(=O)c1cc(C)n(-c2cccc(OC)c2)c1C`, the INHIBITION amounted to 31.7%.
As for `CO[C@H]1CN(C(=O)c2cn3cc(C)ccc3n2)CC[C@@]12CCCO2`, the figure is 80.88%.
As for `COC(=O)CCC(=O)Nc1ccc(Br)c(C)n1`, the figure is 11.88%.
`CN1CCC2(CCCN(C(=O)c3cncn3C)C2)CC1`: the INHIBITION amounted to 13.26%.
`CN(C(=O)C1CCOCC1)[C@@H]1CCC[C@@H](N2CCCC2)[C@@H]1O`: the INHIBITION is listed as -29.66%.
`O=C1O[C@@H]2CN(C3CCOCC3)C[C@@H]2N1CCCc1ccc(F)cc1`: the INHIBITION worked out at -23.46%.
As for `Cc1nc(-n2nc(C3CC3)cc2NC(=O)C(C)C)[nH]c(=O)c1C`, the figure is 55.52%.
As for `C[C@H]1C[C@H]2CN(C(=O)CCOc3ccccc3)CC[C@H]2O1`, the figure is -12.84%; as for `O=C1COC2(CCN(Cc3cccs3)CC2)CN1c1cncnc1`, 25.58%; as for `CCc1nc2ccccc2c(=O)n1CC1(O)CCN(S(C)(=O)=O)CC1`, -37.18%.
For the compound `CC(C)N1CCN(C(=O)c2ccccc2NCc2cccnc2)CC1`, the INHIBITION turned out to be 8.73%.
As for `Cc1cccc2nc(CN3CCCC3Cn3cccn3)cn12` (stereo unspecified), the figure is 19.71%; as for `O=C(CN1C(=O)CCNC1=O)N1CCC2(CCc3ccccc32)CC1`, 12.3%; as for `COC[C@H]1CC[C@H]2[C@H](CCN2C(=O)c2ccncc2F)O1`, 39.51%.
For the compound `c1cnnc(N2CCCC2CNCc2cccs2)c1` (stereo unspecified), the INHIBITION stood at 23.86%.
As for `CN(Cc1ccc(F)cc1)C(=O)CN1CCOC(Cn2cncn2)C1` (stereo unspecified), the figure is 2.08%; as for `COC1CC2(CCN(Cc3nccn3C)CC2)C1`, 52.66%; as for `CNC(=O)c1nc(CN2CCOC(CCCC(C)C)C2)no1` (stereo unspecified), -65.52%.
In the case of `OCCN1CC2(CCN(c3ccccc3)C2)C1` it was -55.62%; in that of `Cc1nc(C)n(C2CCCN(C(=O)c3ncoc3C(C)C)C2)n1` (stereo unspecified), -12.27%.
`CC(C)(C)n1nnnc1CN(Cc1ccccc1)Cc1ccc(Cl)cc1`: the INHIBITION came out at 8.33%.
For `CC(C)C1CN(C(=O)c2cc(F)cc3[nH]cnc23)CCS1` (stereo unspecified), the INHIBITION stood at 11.24%.
In the case of `Cc1nc(=O)c(CC(=O)N2C[C@H]3CC[C@@H](C2)N(CC2CCC2)C3)c[nH]1` it was 68.39%.
In the case of `O=C(NC1CCS(=O)(=O)c2ccccc21)c1sccc1C1CC1` (stereo unspecified) it was -10.14%; in that of `c1csc(CN2Cc3nccn3CC(Cn3cncn3)C2)n1` (stereo unspecified), -43.55%.
In the case of `CN(C)C(C(=O)N1CCN(CCn2cccc2)CC1)c1cccc(F)c1` (stereo unspecified) it was 69.67%; in that of `COc1ccc(-c2cnc(N(C)C)nc2C2CNCCO2)cc1` (stereo unspecified), 38.42%.
On to `O=c1[nH]c(NC2CCCC2)nc2nccc(-c3ccsc3)c12`, for which the INHIBITION was -18.11%.
For `COc1cc(OC)c(C2CC(=O)Oc3cc(C)[nH]c(=O)c32)c(OC)c1` (stereo unspecified), the INHIBITION is given as 14.96%.
As for `CC(C)(O)CCc1cccc(C(=O)NCCC2=CSC3=NCCCN23)c1`, the figure is 9.51%; as for `OCCN1CCN(Cc2coc(-c3cccc(F)c3)n2)CC1`, 45.83%; as for `O=C(O)[C@]12CCCN(Cc3ccsc3)C[C@H]1CN(c1ncccn1)C2`, 53.55%.
With `COc1cccc(OCCCc2cncc(C(N)=O)c2)c1`, the INHIBITION is given as 61.08%.
In the case of `CSc1nc2ncc3c(=O)n(C)ccc3n2n1` it was 19.49%; in that of `CS(=O)(=O)N1CCC(c2nnc(Cn3ccnc3)n2C2CC2)CC1`, -13.72%.
For `Cc1nc(-c2ccccc2)n(CC(=O)NCC(C)C)n1`, the INHIBITION was 26.4%.
In the case of `CCCc1nnc(N2CC[C@](C)(O)[C@H](C)C2)s1` it was 40.28%; in that of `c1ccc2c(c1)nc1n2[C@@H](CNCc2nccs2)COC1`, 24.64%.
As for `Cc1nn(C)c(N(C)C)c1CNC(C)COc1cccc(F)c1` (stereo unspecified), the figure is 34.83%; as for `COC(=O)c1ccc2ccn(CC3CCCO3)c(=O)c2c1` (stereo unspecified), 52.21%; as for `Cc1cnccc1CN1C[C@@H](O)[C@H](Oc2cccc(F)c2)C1`, 8.5%.
In the case of `COc1cc(C)c(S(=O)(=O)CC(=O)N(C)C2CC2)cc1OC`, the INHIBITION turned out to be 51.87%.

Source of the values: ChEMBL document CHEMBL4513216, “Probing the Open Global Health Chemical Diversity Library for Multistage-Active Starting Points for Next-Generation Antimalarials” (ACS Infect Dis, 2020).
